Laboratory results: PubChem BioAssay
Where “and” joins values, the source holds several entries; their conditions need not be identical. Identical values can stand only once. Records with an inconclusive call do not appear. Calls of active or inactive are those of the source. Unless noted, no stated cut-off is given here; in the data, active means inhibition above about 80%; inactive means the rest.

Key:
[1] = circadian clock period modulators, cell-based, LOPAC library, luminescence reporter (AID 2774; call rule not given here;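 further: values are relative to mean of DMSO wells on each plate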); conditions: circadian reporter cells, at 7 µM, actives lie on both sides
[2] = system: Hepatitis C virus NS3 helicase; experiment: HCV NS3 helicase inhibitors, primary screen, biochemical, fluorescence polarization, LOPAC1280 library (AID 687035; in the data active means inhibition above about 37%); conditions: Purified HCV NS3 helicase, Cy5-dT15 ssDNA binding fluorescence polarization; stronger effect = higher value; concentration not given here
[3] = Cy5 fluorescence quenching or enhancement artefacts, artefact control for HCV NS3 helicase inhibitor project, biochemical, LOPAC1280 (AID 687037; call rule not given here); conditions: Cy5-DNA-NS3h complex fluorescence interference counterscreen
[4] = growth inhibition of DIPG glioma cells, dose response, cell-based, SU-DIPG-XVII, MIPE5.0, CellTiter-Glo, qHTS (AID 1347060; cut-off not given, nearly all actives have AC50 up to about 26 µM;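 further: cells exposed to compound for 48 hours before viability readout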); conditions: SU-DIPG-XVII viability, CellTiter-Glo ATP luminescence
[5] = viability loss in pontine glioma line – cell-based, SU-DIPG-XXV, MIPE5.0, CellTiter-Glo, qHTS, dose response (AID 1347065; cut-off not given, nearly all actives have AC50 up to about 26 µM;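 further: cells exposed to compound for 48 hours before ATP readout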); conditions: CellTiter-Glo ATP luminescence
[6] = phospholipid biosynthesis inhibitors in animal cells, primary screen, cell-based, LOPAC library, screen 4 (AID 1347384; call rule not given here); conditions: phospholipid biosynthesis inhibition screen, at 10 µM
[7] = LFS_MB_P medulloblastoma growth inhibition, cell-based, chromothripsis tumors, cisplatin or BGB combos (AID 1671449); conditions: LFS_MB_P medulloblastoma cells;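 further: cells exposed for 96 hours; 0% = vehicle DMSO and 100% = killing by high DMSO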
[8] = HDN33 neuroblastoma growth inhibition, cell-based, chromothripsis tumors, cisplatin or BGB combos (AID 1671450); conditions: HDN33 neuroblastoma cells, stronger effect = higher value;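 further: cells exposed to compound for four days; 0% = vehicle DMSO and 100% = cell killing by high DMSO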
[9] = LFS_MB_1R medulloblastoma cell growth inhibition, synergistic combos for chromothripsis tumors, cisplatin or BGB combos (AID 1671452); conditions: LFS_MB_1R medulloblastoma cells, stronger effect = higher value;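 further: cells exposed for 96 hours before readout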
[10] = HTB85 osteosarcoma cell growth inhibition, synergistic combos for chromothripsis tumors, BGB or cisplatin IC20 combos (AID 1671453); conditions: HTB85 osteosarcoma cells, drug combinations, stronger effect = higher value;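 further: cells exposed for 96 hours before readout; 0% = vehicle DMSO and 100% = high DMSO killing control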
[11] = MDA-MB-436 breast carcinoma cell growth inhibition, synergistic combos for chromothripsis tumors, BGB or cisplatin combos (AID 1671458; call rule not given here;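 further: cells exposed for 96 hours; 0% = vehicle DMSO and 100% = killing by high DMSO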); conditions: MDA-MB-436 breast carcinoma growth inhibition, drug combinations, stronger effect = higher value
[12] = growth inhibition of BT084 medulloblastoma cells, cell-based, ICGC_MB145, cisplatin and BGB IC40 combos (AID 1671461); conditions: drug combinations, stronger effect = higher value;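 further: cells exposed to drugs for 96 hours; 0% = vehicle DMSO and 100% = high DMSO full killing control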
[13] = growth inhibition of RCMB18 medulloblastoma cells, cell-based, cisplatin and BGB IC40 combos (AID 1671462); conditions: stronger effect = higher value;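 further: cells exposed to compound for four days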
[14] = growth inhibition of CRL1545 osteosarcoma cells, cell-based, cisplatin and BGB IC20 combos (AID 1671464); conditions: stronger effect = higher value;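 further: cells exposed to compound for 96 hours before readout; 0% = vehicle DMSO and 100% = high DMSO killing control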
[15] = system: Aerobactin synthetase IucA (Klebsiella pneumoniae); experiment: IucA aerobactin synthetase inhibitors, biochemical, Tocris library, absorbance (AID 1345561; call rule not given here;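 further: 100% = enzyme without compound and 0% = no enzyme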); conditions: purified IucA enzyme assay, absorbance (OD) read-out; stronger effect = lower value;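 tested at 8 µM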
[16] = at 0.5 µM, stronger effect = higher value
[17] = measured here: combination with BGB IC20, at 0.005 µM
[18] = measured here: combination with BGB IC40, at 0.005 µM
[19] = measured here: combination with BGB IC40, at 0.05 µM
[20] = measured here: combination with cisplatin, at 0.5 µM, stronger effect = higher value
[21] = measured here: combination with cisplatin, at 5 µM, stronger effect = higher value
[22] = measured here: with BGB IC20 combination, at 0.5 µM
[23] = measured here: with cisplatin IC20 combination, at 0.5 µM
[24] = measured here: combination with cisplatin, at 0.5 µM
[25] = measured here: combination with cisplatin, at 5 µM
[26] = measured here: with BGB IC20, at 0.5 µM
[27] = measured here: with BGB IC20, at 5 µM
[28] = measured here: with cisplatin IC20, at 0.5 µM
[29] = measured here: with cisplatin IC20, at 5 µM
[30] = measured here: BGB combination, at 0.5 µM
[31] = measured here: BGB combination, at 5 µM
[32] = measured here: cisplatin combination, at 0.5 µM
[33] = measured here: cisplatin combination, at 5 µM
[34] = cisplatin combination, at 0.5 µM
[35] = measured here: BGB IC40 combination 0.05 uM, at 0.05 µM
[36] = measured here: BGB IC40 combination, at 0.05 µM

## COc1cc(NS(C)(=O)=O)ccc1Nc1c2ccccc2nc2ccccc12
[1]
  period change: -0.215 h (inactive)
[2]
  inhibition: -8% (inactive)
[3]
  fluorescence ratio (interference): 0.9 (inactive)
[4]
  AC50: 0.934 µM (active)
[5]
  AC50: 11.8 µM (active)
[6]
  outcome: inactive
[7]; [16]
  inhibition: 66.6% (inactive) and -15.7% (inactive)
[7]; [17]
  inhibition: -8.73% and -9.94%
[7]; [18]
  inhibition: -5.2% and -25.6%
[7]; [19]
  inhibition: -1.49% and -18.2%
[7]; [20]
  inhibition: 79.4% and -1.04%
[7]; [21]
  inhibition: 41.8% and 26.1%
[8]; BGB combo, at 5 µM
  inhibition: 88.5% and 63.3%
[8]; at 0.5 µM
  inhibition: 50.8% (inactive) and 41.9% (inactive)
[8]; cisplatin combo, at 5 µM
  inhibition: 68.8% and 65.8%
[8]; [22]
  inhibition: 51.3% and 43.7%
[8]; [23]
  inhibition: 45.8% and 24%
[8]; single agent, at 5 µM
  inhibition: 88.6% and 78.5%
[9]; at 0.5 µM
  inhibition: 1.68% (inactive) and -19.1% (inactive)
[9]; [19]
  inhibition: 17.9% and -5.14%
[9]; [24]
  inhibition: 10% and -20.9%
[9]; [25]
  inhibition: 63.4% and 27.6%
[10]; at 0.5 µM
  inhibition: 17.3% (inactive) and 24.9% (inactive)
[10]; [26]
  inhibition: 3.95% and 14.9%
[10]; [27]
  inhibition: 82.3% and 79.8%
[10]; [28]
  inhibition: 25% and 29.1%
[10]; [29]
  inhibition: 87.8% and 84.6%
[10]; single agent, at 5 µM
  inhibition: 91% and 89.1%
[11]; at 0.5 µM
  inhibition: 43.4% (inactive) and 40.4% (inactive)
[11]; [30]
  inhibition: 27.5% and 21.1%
[11]; [31]
  inhibition: 55% and 42.6%
[11]; [32]
  inhibition: 41.4% and 47.1%
[11]; [33]
  inhibition: 67.1% and 66.9%
[12]; at 0.5 µM
  inhibition: -11.3% (inactive) and -37.4% (inactive)
[12]; [34]
  inhibition: -2.36% and -21.2%
[12]; cisplatin combination, at 5 µM
  inhibition: 23.7% and 15.2%
[12]; [35]
  inhibition: 53.7% and -12.4%
[12]; single agent, at 5 µM
  inhibition: 7.96% and 23.3%
[13]; at 0.5 µM
  inhibition: -1.22% (inactive) and -23% (inactive)
[13]; cisplatin combo, at 5 µM
  inhibition: 58.3% and 44.1%
[13]; [36]
  inhibition: -16.8% and -37.3%
[13]; [24]
  inhibition: 28.6% and 11.4%
[13]; single agent, at 5 µM
  inhibition: 29.4% and 2.77%
[14]; at 0.5 µM
  inhibition: 24% (inactive) and 17.8% (inactive)
[14]; [22]
  inhibition: 24.3% and 13.1%
[14]; [23]
  inhibition: 23.8% and 20.2%
[14]; single agent, at 0.05 µM
  inhibition: 42.2% and 26.1%
[14]; single agent, at 5 µM
  inhibition: 82.1% and 75.5%

## O=C(O)Cc1nn(Cc2ccc(Br)cc2F)c(=O)c2ccccc12
[15]
  remaining activity: 92.7% (inactive)

## N=c1ccn2c(n1)O[C@H]1[C@H](O)[C@@H](CO)O[C@H]12
[4]
  AC50: 1.18 µM (active)
[5]
  outcome: inactive
[7]; [16]
  inhibition: -28.5% (inactive)
[7]; [17]
  inhibition: -22.6%
[7]; [18]
  inhibition: -23.7%
[7]; [19]
  inhibition: -32.2%
[7]; [20]
  inhibition: -58.3%
[7]; [21]
  inhibition: 86.6%
[8]; BGB combo, at 5 µM
  inhibition: 85.1%
[8]; at 0.5 µM
  inhibition: 76.6% (inactive)
[8]; cisplatin combo, at 5 µM
  inhibition: 80.9%
[8]; [22]
  inhibition: 82.4%
[8]; [23]
  inhibition: 69.1%
[8]; single agent, at 5 µM
  inhibition: 81.4%
[9]; at 0.5 µM
  inhibition: -7.06% (inactive)
[9]; [19]
  inhibition: -18.8%
[9]; [24]
  inhibition: 43.5%
[9]; [25]
  inhibition: 68.2%
[10]; at 0.5 µM
  inhibition: 32.7% (inactive)
[10]; [26]
  inhibition: 1.49%
[10]; [27]
  inhibition: 23.6%
[10]; [28]
  inhibition: 44.8%
[10]; [29]
  inhibition: 50.9%
[10]; single agent, at 5 µM
  inhibition: 64.3%
[11]; at 0.5 µM
  inhibition: 14% (inactive)
[11]; [30]
  inhibition: 5.47%
[11]; [31]
  inhibition: 33.7%
[11]; [32]
  inhibition: 0.616%
[11]; [33]
  inhibition: 57.3%
[12]; at 0.5 µM
  inhibition: -29.7% (inactive)
[12]; [34]
  inhibition: 2.2%
[12]; cisplatin combination, at 5 µM
  inhibition: 58.5%
[12]; [35]
  inhibition: -14%
[12]; single agent, at 5 µM
  inhibition: -28.9%
[13]; at 0.5 µM
  inhibition: -18% (inactive)
[13]; cisplatin combo, at 5 µM
  inhibition: 61%
[13]; [36]
  inhibition: -21.5%
[13]; [24]
  inhibition: 11.8%
[13]; single agent, at 5 µM
  inhibition: -26.3%
[14]; at 0.5 µM
  inhibition: -32.9% (inactive)
[14]; [22]
  inhibition: -44.9%
[14]; [23]
  inhibition: -29.7%
[14]; single agent, at 0.05 µM
  inhibition: -73.2%
[14]; single agent, at 5 µM
  inhibition: 23.2%
